High-throughput results deposited in PubChem BioAssay by several laboratories.
tim10-1 inh = growth inhibitors of tim10-1 mutant yeast; S. cerevisiae tim10-1 ts strain growth, BacTiter-Glo, 24 h; inhibition, % at 20 µM; 330,000 tested, 2.2% active; AID 463190;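 active = inhibition of at least 40%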;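 note: mutant grown at 25 °C; 0% = DMSO wells with yeast and 100% = wells holding no yeast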
NLRP3 yeast inh = inhibitors of NALP3 inflammasome in yeast. 330,000 tested, 0.39% active. Yeast reconstituted NLRP3/ASC/caspase-1, beta-gal luminescence, 24 h. inhibition, % at 10 µM;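 active = inhibition of 50% or more; inactive = inhibition below 50%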;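 note: plate controls were induced DMSO wells for no effect and uninduced yeast grown without galactose for full effect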
V-ATPase pH = regulators of yeast V-ATPase proton transport | 350,000 tested, 0.37% active | response, % at 10 µM | S. cerevisiae, pHLuorin cytosolic pH fluorescence | AID 504577; in the data active = response mostly above about 7.3%, no sharp cut-off; inactive = mostly below about 5.4%; note: actives read high
TIM10 inh = inhibits growth of TIM10 yeast strain. S. cerevisiae TIM10 strain growth, BacTiter-Glo luminescence, 24 h. inhibition, % at 10 µM. 330,000 tested, 1.4% active;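 active = inhibition of 40% or more at the single tested concentration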;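 note: wild-type TIM10 isogenic control strain grown at permissive 25 °C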
tim23-1 inh = inhibits growth of tim23-1 mutant yeast | S. cerevisiae tim23-1 growth, BacTiter-Glo luminescence, 24 h | inhibition, % at 20 µM | 330,000 tested, 1.3% active | AID 463212;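 active = growth inhibition of the mutant yeast at or above 50%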;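 note: temperature-sensitive mutant grown at 25 °C; plate controls were DMSO-treated mutant yeast for no effect and medium wells lacking yeast for full effect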
NALP1 inh = inhibitors of NALP1 inflammasome in yeast; S. cerevisiae NALP1/ASC/caspase-1 growth, X-gal OD620, 72 h; inhibition, % at 10 µM; 280,000 tested, 0.61% active; AID 2071; in the data active = inhibition mostly above about 24%, no sharp cut-off; inactive = mostly below about 32%
NALP3 confirm = confirmation of NALP3 inhibitors in yeast; shares compounds with NLRP3 yeast inh; yeast expressing human NALP3, luminescence; inhibition, % at 10 µM; 1,300 tested, 81% active; in the data active = inhibition above about 48%
Casp1 ASC ctr = active in yeast caspase-1-ASC counter-screen for NALP3 inhibitors; 1,000 tested, 66% active; shares compounds with NLRP3 yeast inh; inhibition, % at 10 µM; AID 488784; yeast expressing Caspase-1-ASC, luminescence counter screen
NALP3 retest = retest-confirmed inhibitor of NALP3 in yeast; yeast expressing human NALP3, luminescence read-out; shares compounds with NLRP3 yeast inh; AID 488794; inhibition, % at 10 µM; 1,000 tested, 53% active
An asterisk follows results filed as active. This is a sample that favours compounds with a hit; in the whole collection about 4.2% have one here. Cut-off read from the data, not from the text of the source, unless noted: active = inhibition above about 50%; inactive = the rest.

`CCOC(=O)N1CCN(c2c(NCCN3CCN(Cc4ccccc4)CC3)c(=O)c2=O)CC1` gave tim10-1 inh 11, NLRP3 yeast inh 17, V-ATPase pH 0, TIM10 inh 7, tim23-1 inh 5 and NALP1 inh 1.
`Cc1ccccc1-n1nc2c(c1NC(=O)c1ccc(Br)o1)CSC2` gave tim10-1 inh 39, NLRP3 yeast inh -3, V-ATPase pH 14, TIM10 inh 29, tim23-1 inh 24 and NALP1 inh 14.
Screening CCOC(=O)c1c(C)[nH]c(C)c1C(=O)COC(=O)c1ccc(S(=O)(=O)N(CC)CC)cc1 returned tim10-1 inh 15, NLRP3 yeast inh 26, V-ATPase pH -1, TIM10 inh 9, tim23-1 inh 20 and NALP1 inh -4.
For C=C[C@H]1C(O[C@@H]2O[C@H](CO)[C@@H](O)[C@H](O)[C@H]2O)OC=C2C(=O)N3CCc4cc(OC)c(O)cc4[C@H]3C[C@H]21 (stereo partly specified) the results were tim10-1 inh 0, NLRP3 yeast inh 5, V-ATPase pH 1, TIM10 inh -2 and tim23-1 inh 12.
COc1cccc(-c2c(NC(=O)c3ccco3)oc3ccc(Cl)cc3c2=O)c1 was read as tim10-1 inh 22, NLRP3 yeast inh 10, V-ATPase pH 4, TIM10 inh 4, tim23-1 inh 17 and NALP1 inh 2.
For CCOc1ccc(C(=O)Nc2cc(-c3nc4ccccc4[nH]3)ccc2Cl)cc1[N+](=O)[O-] the results were tim10-1 inh 27, NLRP3 yeast inh 78*, V-ATPase pH 0, TIM10 inh 12, tim23-1 inh 13, NALP1 inh 56* and NALP3 confirm 6.
For COc1ccc(O)c(C(=O)CC(=O)c2ccncc2)c1 the results were V-ATPase pH 0.
O=C(Nc1ccccc1)c1ccc(S(=O)(=O)N2CCCCC2)cc1 was read as tim10-1 inh 28, NLRP3 yeast inh 52*, V-ATPase pH -3, TIM10 inh 31, tim23-1 inh 27, NALP1 inh 9, NALP3 confirm 63*, Casp1 ASC ctr 41 and NALP3 retest 37.
`Cc1ccc(C(=O)Nc2ccc(C(=O)N/N=C/c3c[nH]c4ccccc34)cc2)cc1` gave tim10-1 inh 16, NLRP3 yeast inh 13, V-ATPase pH 0, TIM10 inh 18, tim23-1 inh -12 and NALP1 inh 17.
`COc1ccc(CNC(=O)[C@]2(C)CCC[C@@]3(C)C4CC[C@@]5(C)C[C@]4(CCC32)CC5=O)cc1` (stereo partly specified) gave tim10-1 inh -14, NLRP3 yeast inh 51*, V-ATPase pH -5, TIM10 inh -53, tim23-1 inh 13 and NALP3 confirm 35.
Screening O=S(=O)(c1cccc(Br)c1)N1CCN(CCc2ccccc2)CC1 returned tim10-1 inh 34, NLRP3 yeast inh 53*, V-ATPase pH -2, TIM10 inh -1, tim23-1 inh 25, NALP1 inh -7, NALP3 confirm 71*, Casp1 ASC ctr 52* and NALP3 retest 49.
Screening CCCn1c(=N)n(CC(O)c2ccco2)c2ccccc21 (stereo unspecified) returned tim10-1 inh 4, NLRP3 yeast inh 12, V-ATPase pH -1, TIM10 inh -7, tim23-1 inh -8 and NALP1 inh 4.
CC1C(=O)C(C)C(c2ccc(Cl)cc2)NC1c1ccc(Cl)cc1 (stereo unspecified) was read as tim10-1 inh 32, NLRP3 yeast inh 31, V-ATPase pH 0, TIM10 inh 0 and tim23-1 inh 37.
CC(=O)c1ccc(OC(=O)C2CSC3(C)CCC(=O)N23)cc1 (stereo unspecified) was read as tim10-1 inh 10, NLRP3 yeast inh 2, V-ATPase pH 10, TIM10 inh 6 and tim23-1 inh -7.
For N#Cc1nc(COc2ccccc2)oc1N1CCCC1 the results were tim10-1 inh 3, NLRP3 yeast inh 75*, V-ATPase pH 2, TIM10 inh -22, tim23-1 inh 8, NALP1 inh 15, NALP3 confirm 49*, Casp1 ASC ctr 79* and NALP3 retest 64*.
